Test results from ChEMBL document CHEMBL4513141, “CO-ADD screening of NIH (USA) - Clinical Collection” (2021).
Measured potencies and affinities stand elsewhere.

Each compound was assayed on Klebsiella pneumoniae. Settings: Concentration 20 uM; ASSAY_TEST Inhibition of Bacterial Growth; detection method Absorption (OD600); MEDIA CAMHB; plate type 384well; NBS; CORNING #3640; time 18 hr.

Q: Which Inhibition does the source give for `COC(=O)C1=C(C)NC(C)=C(C(=O)OC)C1c1ccccc1[N+](=O)[O-]` [NIFEDIPINE] here?
A: The Inhibition was 22.28%.

Q: `O.O=P1(N(CCCl)CCCl)NCCCO1` (stereo not drawn) [CYCLOPHOSPHAMIDE] was tested. Which Inhibition did it give?
A: Its Inhibition is 7.22%.

Q: Which Inhibition does the source give for `O=C1Nc2ccc(Cl)cc2C(c2ccccc2Cl)=NC1O` (stereo not drawn) [LORAZEPAM] here?
A: The Inhibition was -5.27%.

Q: With `C[C@]12CC[C@H](O)CC1=CC[C@@H]1[C@@H]2CC[C@@]2(C)[C@H]1CC[C@]2(C)O` [METHANDRIOL] as the compound, how does the Inhibition read?
A: The Inhibition was 9.75%.

The compounds below were run on Candida albicans. Settings: 20 µM.

Q: Which Inhibition does the source give for `CC(COc1ccccc1)N(CCCl)Cc1ccccc1.Cl` (stereo not drawn) [PHENOXYBENZAMINE HYDROCHLORIDE] here?
A: The Inhibition was 4.97%.

Q: How did the Inhibition turn out when `NS(=O)(=O)c1cc(C2(O)NC(=O)c3ccccc32)ccc1Cl` (stereo not drawn) [CHLORTHALIDONE] was run?
A: The Inhibition was 3.92%.

Q: How did the Inhibition turn out when `CC(C)(C)NCC(O)c1cc(O)cc(O)c1.O=S(=O)(O)O` (stereo not drawn) was run?
A: Its Inhibition is 2.97%.

Q: How did the Inhibition turn out when `Br.Br.CN1CC[C@]2(c3cccc(O)c3)Cc3nc4ccccc4cc3C[C@H]2C1.O` was run?
A: Its Inhibition is 0.66%.

Q: `CC(C)CC(N(C)C)C1(c2ccc(Cl)cc2)CCC1` (stereo not drawn) [SIBUTRAMINE] was tested. Which Inhibition did it give?
A: The Inhibition was 2.06%.

Q: For `CNC(=O)Oc1ccc2c(c1)[C@]1(C)CCN(C)C1N2C.CNC(=O)Oc1ccc2c(c1)[C@]1(C)CCN(C)C1N2C.O=S(=O)(O)O` (stereo partly drawn), which Inhibition is on record?
A: The Inhibition was 2.24%.

Q: `C[C@H](CCC(=O)O)[C@H]1CC[C@H]2[C@@H]3C(=O)C[C@@H]4CC(=O)CC[C@]4(C)[C@H]3CC(=O)[C@]12C` [DEHYDROCHOLIC ACID] was tested. Which Inhibition did it give?
A: The Inhibition was 3.92%.

Q: With `CN(C)CCC=C1c2ccccc2CCc2ccccc21.Cl` [AMITRIPTYLINE HYDROCHLORIDE] as the compound, how does the Inhibition read?
A: Its Inhibition is 3.15%.

Q: For `Cc1nnc2n1-c1ccc(Cl)cc1C(c1ccccc1)=NC2` [ALPRAZOLAM], which Inhibition is on record?
A: Its Inhibition is 1.98%.

Q: `CCC(COC(=O)c1cc(OC)c(OC)c(OC)c1)(c1ccccc1)N(C)C.O=C(O)/C=C\C(=O)O` (stereo not drawn) was tested. Which Inhibition did it give?
A: Its Inhibition is 3.77%.

Q: How did the Inhibition turn out when `C[N+]1(CCC(C(N)=O)(c2ccccc2)c2ccccc2)CCCCC1.[Br-]` [FENPIVERINIUM BROMIDE] was run?
A: Its Inhibition is 3.32%.

Q: With `CCOC(=O)C1(c2ccccc2)CCN(CCC(C#N)(c2ccccc2)c2ccccc2)CC1.Cl` [DIPHENOXYLATE HYDROCHLORIDE] as the compound, how does the Inhibition read?
A: Its Inhibition is 4.81%.

Q: How did the Inhibition turn out when `C[C@]12Cc3c[nH]nc3C[C@@H]1CC[C@@H]1[C@@H]2CC[C@@]2(C)[C@H]1CC[C@]2(C)O` [STANOZOLOL] was run?
A: Its Inhibition is 8.82%.

Q: How did the Inhibition turn out when `Cc1cc(NS(=O)(=O)c2ccc(N)cc2)no1` [SULFAMETHOXAZOLE] was run?
A: Its Inhibition is 6.42%.

Q: `Cl.O=C1c2cccc3c2[C@H](CCC3)CN1[C@@H]1CN2CCC1CC2` [PALONOSETRON HYDROCHLORIDE] was tested. Which Inhibition did it give?
A: The Inhibition was 2.55%.

Q: How did the Inhibition turn out when `Br.COc1ccc2c3c1O[C@H]1C[C@@H](O)C=C[C@@]31CCN(C)C2` [GALANTAMINE HYDROBROMIDE] was run?
A: The Inhibition was 3.12%.

Q: For `Br.COc1ccc2c(c1)[C@]13CCCC[C@@H]1[C@H](C2)N(C)CC3.O` [DEXTROMETHORPHAN HYDROBROMIDE], which Inhibition is on record?
A: The Inhibition was 2.88%.

Q: With `Cl.Oc1ccc2c3c1OC1C(O)CC[C@@]4(O)[C@@H](C2)N(CC2CCC2)CC[C@]314` (stereo partly drawn) as the compound, how does the Inhibition read?
A: The Inhibition was 2.98%.

Q: For `CC(=O)OCC[N+](C)(C)C.[Cl-]` [ACETYLCHOLINE CHLORIDE], which Inhibition is on record?
A: The Inhibition was 1.39%.

Q: With `C[C@]12CC(C=O)=C(O)C[C@@H]1CC[C@@H]1[C@@H]2CC[C@@]2(C)[C@H]1CC[C@]2(C)O` as the compound, how does the Inhibition read?
A: Its Inhibition is 6.85%.

Q: Which Inhibition does the source give for `Cl.N=C(N)NC(=O)c1nc(Cl)c(N)nc1N.O.O` [AMILORIDE HYDROCHLORIDE] here?
A: Its Inhibition is 4.98%.

Q: For `Cc1c(O)c(=O)ccn1C` [DEFERIPRONE], which Inhibition is on record?
A: The Inhibition was 4.97%.

Q: With `CCOC(=O)C1=C(COCCN)NC(C)=C(C(=O)OC)C1c1ccccc1Cl` (stereo not drawn) [AMLODIPINE] as the compound, how does the Inhibition read?
A: The Inhibition was 4.94%.

Q: Which Inhibition does the source give for `NCCc1ccccn1` here?
A: Its Inhibition is 3.53%.

Q: For `C[C@H](CCC(=O)O)[C@H]1CC[C@H]2[C@@H]3[C@@H](O)C[C@@H]4C[C@H](O)CC[C@]4(C)[C@H]3CC[C@]12C` [URSODIOL], which Inhibition is on record?
A: Its Inhibition is 3.21%.

Q: With `CC(C)c1cccc(C(C)C)c1O` [PROPOFOL] as the compound, how does the Inhibition read?
A: The Inhibition was 2.62%.

Q: Which Inhibition does the source give for `Fc1ccc([C@@H]2CCNC[C@H]2COc2ccc3c(c2)OCO3)cc1.O=C(O)/C=C\C(=O)O` here?
A: Its Inhibition is 2.04%.

Q: Which Inhibition does the source give for `CC(C(=O)O)c1ccc(-c2ccccc2)c(F)c1` (stereo not drawn) [FLURBIPROFEN] here?
A: Its Inhibition is 8.89%.

Q: Which Inhibition does the source give for `CC(=O)OC1C([N+]2(C)CCCCC2)C[C@H]2C3CC[C@H]4C[C@H](OC(C)=O)C([N+]5(C)CCCCC5)CC4(C)[C@H]3CCC12C.[Br-].[Br-]` (stereo partly drawn) here?
A: The Inhibition was -0.59%.

Q: With `CC[C@@H]1/C=C/C=C/C[C@H](C)[C@@H](O)[C@](C)(O)C(=O)[C@H](C)[C@@H](O)[C@H](C)C(=O)[C@H](C)[C@@H](O)[C@H](C)/C=C/C(=O)O[C@H]2[C@@H](C)[C@@H](CC1)O[C@@]1(CC[C@@H](C)[C@@H](C[C@H](C)O)O1)[C@@H]2C` as the compound, how does the Inhibition read?
A: The Inhibition was 5.45%.

Q: For `COC(=O)C1=C(C)NC(C)=C(C(=O)OC)C1c1ccccc1[N+](=O)[O-]` [NIFEDIPINE], which Inhibition is on record?
A: Its Inhibition is 4.72%.

Q: With `O.O=P1(N(CCCl)CCCl)NCCCO1` (stereo not drawn) [CYCLOPHOSPHAMIDE] as the compound, how does the Inhibition read?
A: Its Inhibition is 0.13%.

Q: For `O=C1Nc2ccc(Cl)cc2C(c2ccccc2Cl)=NC1O` (stereo not drawn) [LORAZEPAM], which Inhibition is on record?
A: Its Inhibition is 5.15%.

Q: For `C[C@]12CC[C@H](O)CC1=CC[C@@H]1[C@@H]2CC[C@@]2(C)[C@H]1CC[C@]2(C)O` [METHANDRIOL], which Inhibition is on record?
A: Its Inhibition is 4.69%.
